Holding throughout (assay): cell viability relative to vehicle control; higher = less cytotoxic
Holding throughout (conditions): 10 µM

One test concerns K562. The procedure, abridged: (§1)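 Four leukaemia lines, as CRISPR-edited mutant clones and isogenic wild-type clones, were tested against Selleck bioactive, kinase and epigenetic probe libraries after removal of identity-inconsistent compounds. Cells were exposed to a single 10 µM dose for 48 h, and CellTiter-Glo luminescence was then read. Viability was calculated relative to the on-plate vehicle control.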

A further test deals with MARIMO. A digest of the protocol:
as §1

Another test deals with MOLM14. A digest of the protocol: as §1
Another test concerns OCI-AML2. A digest of the protocol: as §1

Values joined by “and” are separate entries in the source; they are usually repeats but may differ in a detail not shown here. Equal entries are not always repeated. Structures can show the parent of a compound that is named as a salt.

Broadly, the cell viability is a read-out of living cells in per cent, often relative to untreated cells. For the compound `CO/N=C(/C(=O)N[C@@H]1C(=O)N2C(C(=O)OCOC(=O)C(C)(C)C)=C(C)CS[C@H]12)c1csc(N)n1` [Cefetamet pivoxil hydrochloride], the cell viability in the test on K562 (SRSF2 genotype: SRSF2 P95H/wt) is 95.8% and 97%; in the test on K562 (SRSF2 genotype: SRSF2 wt/wt), 102%; with MARIMO (SRSF2 genotype: SRSF2 P95H/wt) it was 95%; in the test on MARIMO (SRSF2 genotype: SRSF2 wt/wt) it was 104%; in the test on MOLM14 (SRSF2 genotype: SRSF2 P95H/wt), 92.5%; with MOLM14 (SRSF2 genotype: SRSF2 wt/wt) it was 103%. For the same compound, the values for the cell viability in the test with OCI-AML2 (SRSF2 genotype: P95H/wt) and with OCI-AML2 (SRSF2 genotype: wt/wt) were 107% and 98.1%, respectively.

As to `O=C1C[C@@H](c2ccc(O)c(O)c2)Oc2cc(O)cc(O)c21` [Eriodictyol], the cell viability is 98.5% and 97.3% with K562 (SRSF2 genotype: SRSF2 P95H/wt); 108% in the test on K562 (SRSF2 genotype: SRSF2 wt/wt); 88.6% in the test with MARIMO (SRSF2 genotype: SRSF2 P95H/wt); 96.1% with MARIMO (SRSF2 genotype: SRSF2 wt/wt); 112% with MOLM14 (SRSF2 genotype: SRSF2 P95H/wt); 104% with MOLM14 (SRSF2 genotype: SRSF2 wt/wt). In addition, the cell viability was found to be 96.8% in the test with OCI-AML2 (SRSF2 genotype: P95H/wt) and 95.2% in the test with OCI-AML2 (SRSF2 genotype: wt/wt).

For the compound `O=c1[nH]cc(F)c(=O)[nH]1` [Adrucil (Fluorouracil)], the cell viability in the test with K562 (SRSF2 genotype: SRSF2 P95H/wt) is 92.3% and 90%; with K562 (SRSF2 genotype: SRSF2 wt/wt), 74.5%; in the test with MARIMO (SRSF2 genotype: SRSF2 P95H/wt), 68.5%; in the test with MARIMO (SRSF2 genotype: SRSF2 wt/wt), 67.4%; in the test with MOLM14 (SRSF2 genotype: SRSF2 P95H/wt), 37.5%; in the test on MOLM14 (SRSF2 genotype: SRSF2 wt/wt), 26.1%. Moreover, the results for the cell viability in the test with OCI-AML2 (SRSF2 genotype: P95H/wt) and with OCI-AML2 (SRSF2 genotype: wt/wt) were 49.1% and 55.1%, respectively.

`C=CC(=O)N1CC(N2CCN(C(=O)CNc3cc(C4(C)CC4)c(Cl)cc3O)CC2)C1`: the cell viability is 93.9% and 95.2% with K562 (SRSF2 genotype: SRSF2 P95H/wt); 97.3% in the test on K562 (SRSF2 genotype: SRSF2 wt/wt); 88.9% in the test on MARIMO (SRSF2 genotype: SRSF2 P95H/wt); 102% with MARIMO (SRSF2 genotype: SRSF2 wt/wt); 86.1% in the test on MOLM14 (SRSF2 genotype: SRSF2 P95H/wt); 104% in the test on MOLM14 (SRSF2 genotype: SRSF2 wt/wt). Moreover, the cell viability in the test with OCI-AML2 (SRSF2 genotype: P95H/wt) was found to be 112%; in the test on OCI-AML2 (SRSF2 genotype: wt/wt), 108%.

As for `CCOc1cc([C@@H](CS(C)(=O)=O)N2C(=O)c3cccc(NC(C)=O)c3C2=O)ccc1OC`, the cell viability in the test with K562 (SRSF2 genotype: SRSF2 P95H/wt) is 102% and 98.7%; with K562 (SRSF2 genotype: SRSF2 wt/wt) it was 94.5%; in the test with MARIMO (SRSF2 genotype: SRSF2 P95H/wt) it was 99.5%; in the test with MARIMO (SRSF2 genotype: SRSF2 wt/wt) it was 92.5%; in the test on MOLM14 (SRSF2 genotype: SRSF2 P95H/wt), 98%; in the test with MOLM14 (SRSF2 genotype: SRSF2 wt/wt), 94.9%. Moreover, the cell viability was 90.1% in the test on OCI-AML2 (SRSF2 genotype: P95H/wt) and 94.7% with OCI-AML2 (SRSF2 genotype: wt/wt).

As to `CC1(C)O[C@@H]2C[C@H]3[C@@H]4CCC5=CC(=O)C=C[C@]5(C)[C@H]4[C@@H](O)C[C@]3(C)[C@]2(C(=O)CO)O1` [Desonide], the cell viability in the test on K562 (SRSF2 genotype: SRSF2 P95H/wt) was 97.9% and 104%; in the test on K562 (SRSF2 genotype: SRSF2 wt/wt), 102%; in the test on MARIMO (SRSF2 genotype: SRSF2 P95H/wt) it was 102%; in the test on MARIMO (SRSF2 genotype: SRSF2 wt/wt) it was 110%; in the test on MOLM14 (SRSF2 genotype: SRSF2 P95H/wt), 106%; in the test on MOLM14 (SRSF2 genotype: SRSF2 wt/wt), 100%. Moreover, the cell viability in the test on OCI-AML2 (SRSF2 genotype: P95H/wt) came out at 104%; in the test on OCI-AML2 (SRSF2 genotype: wt/wt), 121%.

Consider `O[C@@H]1CO[C@H]2[C@@H]1OC[C@@H]2O` [Isosorbide], for which the cell viability was 102% and 111% in the test on K562 (SRSF2 genotype: SRSF2 P95H/wt); 105% in the test with K562 (SRSF2 genotype: SRSF2 wt/wt); 107% with MARIMO (SRSF2 genotype: SRSF2 P95H/wt); 104% in the test on MARIMO (SRSF2 genotype: SRSF2 wt/wt); 99.6% in the test with MOLM14 (SRSF2 genotype: SRSF2 P95H/wt); 105% in the test on MOLM14 (SRSF2 genotype: SRSF2 wt/wt). In addition, the values for the cell viability in the test with OCI-AML2 (SRSF2 genotype: P95H/wt) and in the test on OCI-AML2 (SRSF2 genotype: wt/wt) were 118% and 99.5%, respectively.

Turning to `CNCCCC12CCC(c3ccccc31)c1ccccc12` [Maprotiline hydrochloride], the cell viability in the test on K562 (SRSF2 genotype: SRSF2 P95H/wt) was 76.7% and 74.8%; with K562 (SRSF2 genotype: SRSF2 wt/wt), 71.2%; in the test on MARIMO (SRSF2 genotype: SRSF2 P95H/wt), 65.2%; in the test with MARIMO (SRSF2 genotype: SRSF2 wt/wt), 71.2%; with MOLM14 (SRSF2 genotype: SRSF2 P95H/wt), 64.4%; in the test on MOLM14 (SRSF2 genotype: SRSF2 wt/wt), 83.2%. For the same compound, the results for the cell viability in the test on OCI-AML2 (SRSF2 genotype: P95H/wt) and in the test with OCI-AML2 (SRSF2 genotype: wt/wt) were 51.1% and 56.8%, respectively.

On to `C[C@@H]1CC[C@@]2(NC1)O[C@H]1C[C@H]3[C@@H]4CC=C5C[C@@H](O[C@@H]6O[C@H](CO)[C@@H](O[C@@H]7O[C@@H](C)[C@H](O)[C@@H](O)[C@H]7O)[C@H](O)[C@H]6O)CC[C@]5(C)[C@H]4CC[C@]3(C)[C@H]1[C@@H]2C` [Khasianine], for which the cell viability in the test on K562 (SRSF2 genotype: SRSF2 P95H/wt) is 104% and 102%; with K562 (SRSF2 genotype: SRSF2 wt/wt), 103%; with MARIMO (SRSF2 genotype: SRSF2 P95H/wt), 102%; with MARIMO (SRSF2 genotype: SRSF2 wt/wt), 104%; in the test with MOLM14 (SRSF2 genotype: SRSF2 P95H/wt) it was 104%; with MOLM14 (SRSF2 genotype: SRSF2 wt/wt), 102%. Moreover, the cell viability was 104% in the test on OCI-AML2 (SRSF2 genotype: P95H/wt) and 107% in the test on OCI-AML2 (SRSF2 genotype: wt/wt).
